Some test systems named below: SR leukemia; RPMI-8226 leukemia; OVCAR-8 ovarian; OVCAR-5 ovarian; OVCAR-4 ovarian; SK-OV-3 ovarian; IGROV1 ovarian; OVCAR-3 ovarian; HS 578T breast; NCI/ADR-RES ovarian; T-47D breast; BT-549 breast; MDA-MB-435 melanoma; SW-620 colon; MCF7 breast; HCT-116 colon; HCC-2998 colon; KM12 colon.
What all share (experiment): NCI-60 one-dose screen, 48 h (100 = growth as untreated, 0 = no growth, -100 = all killed)
What all share (conditions): 10 µM unless noted

About 83,000 compounds went through this panel and 20% of them were active in at least one assay; those are over-represented in the sample as a whole.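 Cells were grown in 96-well plates and exposed to the test compound at a single concentration for 48 hours; results are reported as percent growth, with values below 10 considered active.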 A number with no mark means an inactive call. Calls of active or inactive are those of the source.

As to `Cn1c(/C=C/[N+](=O)[O-])cc2ccccc21`, the growth in the assay with SR leukemia is -7.91% (active); in the assay on RPMI-8226 leukemia, -17.3% (active); in the assay on OVCAR-8 ovarian, 10.8%; with OVCAR-5 ovarian, 7.36% (active); in the assay with OVCAR-4 ovarian it was 94.2%; in the assay with SK-OV-3 ovarian, 82.4%. The growth is 0.609% (active) in the assay on IGROV1 ovarian; 88.3% with OVCAR-3 ovarian; 70.2% with HS 578T breast; 59.5% in the assay with NCI/ADR-RES ovarian; 37.4% in the assay with T-47D breast; -43.2% (active) in the assay on BT-549 breast. The growth with MDA-MB-435 melanoma was -21.6% (active); in the assay on SW-620 colon, -70.8% (active); in the assay with MCF7 breast it was -50.5% (active); with HCT-116 colon, -74% (active); in the assay with HCC-2998 colon, -95.1% (active); in the assay on KM12 colon it was -63.8% (active).
For the molecule `CCOC(=O)c1c(C)nn(CC(O)c2ccccc2)c1NC(=O)Nc1cccc(F)c1` (configuration not stated), the growth was 93% in the assay with SR leukemia; 80.8% with RPMI-8226 leukemia; 93.1% in the assay on OVCAR-8 ovarian; 84.8% in the assay on OVCAR-5 ovarian; 83.6% with OVCAR-4 ovarian; 85.2% in the assay with SK-OV-3 ovarian. The growth is 90% in the assay with IGROV1 ovarian; 95.6% in the assay on OVCAR-3 ovarian; 71.4% in the assay with HS 578T breast; 90.9% in the assay with NCI/ADR-RES ovarian; 81.8% in the assay on T-47D breast; 96.4% with BT-549 breast. For the same molecule, the growth in the assay with MDA-MB-435 melanoma is 86.8%; in the assay on SW-620 colon it was 82.7%; in the assay on MCF7 breast, 81.4%; with HCT-116 colon, 84%; in the assay on HCC-2998 colon, 94.6%; in the assay on KM12 colon it was 82.9%.
As for `CC1CN=C(c2cccc(-c3ccc(-c4ccccc4)o3)c2)N1` (configuration not stated), the growth in the assay on SR leukemia was -9.42% (active); in the assay with RPMI-8226 leukemia it was -26.3% (active); in the assay with OVCAR-8 ovarian it was 33.7%; in the assay on OVCAR-5 ovarian it was -5.49% (active); with OVCAR-4 ovarian it was 43.1%; with SK-OV-3 ovarian, 18.4%. Further, the growth with IGROV1 ovarian was 31%; in the assay with OVCAR-3 ovarian, 10.6%; with HS 578T breast it was 17.4%; with NCI/ADR-RES ovarian, 28.3%; in the assay on T-47D breast it was -31.8% (active); in the assay with BT-549 breast, 50.8%. The growth in the assay with MDA-MB-435 melanoma is -75.8% (active); in the assay on SW-620 colon, -40.6% (active); in the assay with MCF7 breast it was -57.2% (active); in the assay on HCT-116 colon, -67.9% (active); with HCC-2998 colon it was -65.4% (active); in the assay on KM12 colon, -8.35% (active).
Consider `COc1ccc(C2=C/C(=C\c3ccc(Cl)cc3)C(=O)N2/N=C/c2ccc(Cl)cc2)cc1`, for which the growth in the assay with SR leukemia was 88.3%; with RPMI-8226 leukemia it was 101%; with OVCAR-8 ovarian, 83.5%; in the assay on OVCAR-5 ovarian it was 103%; in the assay with OVCAR-4 ovarian, 79.2%; with SK-OV-3 ovarian, 88.6%. For the same molecule, the growth is 91.2% in the assay with IGROV1 ovarian; 99.6% in the assay with OVCAR-3 ovarian; 91.4% in the assay with HS 578T breast; 104% in the assay on NCI/ADR-RES ovarian; 82.1% in the assay with T-47D breast; 101% with BT-549 breast. For the same molecule, the growth in the assay with MDA-MB-435 melanoma was 104%; in the assay with SW-620 colon, 98.9%; in the assay with MCF7 breast, 84.5%; in the assay with HCT-116 colon, 109%; in the assay on HCC-2998 colon, 108%; in the assay on KM12 colon it was 90.2%.
Turning to `CCOC(=O)c1c(NC(=O)c2ccc(C(C)(C)C)cc2)sc2cc(O)ccc12`, the growth is 87.9% with SR leukemia; 104% with RPMI-8226 leukemia; 92.7% in the assay on OVCAR-8 ovarian; 104% in the assay on OVCAR-5 ovarian; 104% with OVCAR-4 ovarian; 109% in the assay on SK-OV-3 ovarian. The growth was 80.8% in the assay on IGROV1 ovarian; 110% in the assay with OVCAR-3 ovarian; 105% in the assay on HS 578T breast; 89.2% with NCI/ADR-RES ovarian; 82.7% in the assay on T-47D breast; 94.7% in the assay with BT-549 breast. For the same molecule, the growth in the assay with MDA-MB-435 melanoma was 97.4%; with SW-620 colon, 91.7%; with MCF7 breast it was 88.4%; with HCT-116 colon it was 92.7%; with HCC-2998 colon, 104%; with KM12 colon it was 86%.
Turning to `S=c1[nH]c2cc(Cl)ccc2o1`, the growth was 48.5% in the assay on SR leukemia; 81.5% in the assay with RPMI-8226 leukemia; 115% in the assay on OVCAR-8 ovarian; 92.5% in the assay on OVCAR-5 ovarian; 103% in the assay with OVCAR-4 ovarian; 108% in the assay with SK-OV-3 ovarian. Besides, the growth was 118% in the assay with IGROV1 ovarian; 114% in the assay with OVCAR-3 ovarian; 88.6% in the assay on HS 578T breast; 106% in the assay with NCI/ADR-RES ovarian; 92.3% in the assay with T-47D breast; 99.8% in the assay on BT-549 breast. In addition, the growth in the assay on MDA-MB-435 melanoma is 96.5%; in the assay with SW-620 colon, 94.2%; with MCF7 breast, 105%; in the assay with HCT-116 colon, 91.1%; in the assay on HCC-2998 colon it was 115%; in the assay with KM12 colon it was 100%.
Turning to `N#C/C(=C\c1ccc(Cl)cc1Cl)C(=O)Nc1ncc(Cc2ccc(Cl)c(Cl)c2)s1`, the growth with SR leukemia is 59.6%; with RPMI-8226 leukemia, 92.9%; in the assay on OVCAR-8 ovarian it was 91.6%; in the assay with OVCAR-5 ovarian it was 71.5%; with OVCAR-4 ovarian, 82.8%; in the assay on SK-OV-3 ovarian, 96.6%. Also, the growth in the assay with IGROV1 ovarian is 85.6%; with OVCAR-3 ovarian, 98.9%; in the assay on HS 578T breast, 94.3%; in the assay on NCI/ADR-RES ovarian it was 83.2%; with T-47D breast, 58.5%; in the assay with BT-549 breast, 111%. Also, the growth in the assay with MDA-MB-435 melanoma is 60.8%; in the assay with SW-620 colon, 62.6%; in the assay with MCF7 breast, 84%; in the assay with HCT-116 colon, 78.5%; in the assay on HCC-2998 colon it was 87%; in the assay with KM12 colon, 80.1%.
With `N#CC(C#N)N=Nc1ccc(Cl)cc1Cl`, the growth is 48.1% with SR leukemia; 50.8% in the assay with RPMI-8226 leukemia; 94% in the assay on OVCAR-8 ovarian; 104% with OVCAR-5 ovarian; 71.4% with OVCAR-4 ovarian; 77% with SK-OV-3 ovarian. Besides, the growth in the assay on IGROV1 ovarian was 89.5%; in the assay with OVCAR-3 ovarian, 62%; in the assay with HS 578T breast it was 103%; in the assay on NCI/ADR-RES ovarian, 103%; in the assay with T-47D breast, 24.3%; in the assay with BT-549 breast it was 94.8%. Besides, the growth was 111% with MDA-MB-435 melanoma; 87.3% in the assay on SW-620 colon; 73.6% with MCF7 breast; 66.1% in the assay with HCT-116 colon; 109% with HCC-2998 colon; 101% in the assay with KM12 colon.
For the molecule `CC/C=C\C/C=C/C=C1/C(=O)C=C[C@@H]1C/C=C\CCCC(=O)OC`, the growth is 5.21% (active) in the assay with SR leukemia; 1.81% (active) in the assay with RPMI-8226 leukemia; 13.2% in the assay on OVCAR-8 ovarian; 63.8% with OVCAR-5 ovarian; 85.4% in the assay on OVCAR-4 ovarian; 110% in the assay on SK-OV-3 ovarian. For the same molecule, the growth is 65.4% with IGROV1 ovarian; 11.1% in the assay with OVCAR-3 ovarian; 11.9% in the assay with HS 578T breast; 73.5% in the assay on NCI/ADR-RES ovarian; 16.7% in the assay with T-47D breast; -21.9% (active) with BT-549 breast. Moreover, the growth with MDA-MB-435 melanoma is -39.3% (active); in the assay on SW-620 colon it was -14.3% (active); with MCF7 breast, 18.6%; with HCT-116 colon, -76.1% (active); with HCC-2998 colon, 62%; in the assay with KM12 colon, 20.4%.

The values are drawn from PubChem BioAssay (NCI).
